37 compounds from PubChem BioAssay (NCI) can be followed below.

Compounds without any hit were thinned out: in the full panel of roughly 83,000, 20% have a hit.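 How to read the values: 0–100, growth inhibition (40 = 60% inhibited); 0, no net growth; -100 to 0, cell death (-40 = 40% of starting cells died; -100 = all dead).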 A number with no mark means an inactive call. Activity calls are given as the source filed them. Rule for the calls: active = growth percent below 10; inactive = the rest.

The test system of this assay is SK-MEL-28 melanoma. As to the kind of experiment: NCI-60 one-dose screen, 48 h (100 = growth as untreated, 0 = no growth, -100 = all killed). The note with it: 10 µM unless noted.
Regarding `COC(=O)[C@@H](C)C[C@H](Cc1ccccc1)NC(=O)c1nc([C@@H](C[C@H](C(C)C)N(C)C(=O)[C@@H](NC(=O)[C@H]2CCCN2C)C(C)C)OC(C)=O)sc1C`, the growth is 65.6%. On to `CCCCCSC1C2C(=O)C(Br)=CC13CCNc1c(O)c4c5c(c13)=[N+]2CCC=5C=N4` (configuration not stated), for which the growth is -18.2% (active). In the case of `CC1=C(CCCOC(=O)CN)C2=C(C)C3(CC3)[C@@](C)(O)C(=O)C2=C1`, the growth was 115%. `COC(=O)CC[C@H](Cc1ccccc1)NC(=O)c1csc([C@@H](C[C@H](C(C)C)N(C)C(=O)[C@@H](NC(=O)[C@H]2CCCCN2C)C(C)C)OC(C)=O)n1`: the growth was 77.3%. As for `COC(=O)CC12CC(NC(=O)c3csc([C@@H](C[C@H](C(C)C)N(C)C(=O)[C@@H](NC(=O)[C@H]4CCCCN4C)C(C)C)OC(C)=O)n3)(C1)C2`, the figure is 59.4%; as for `O=C1CNC(c2ccccc2)c2cc(Cl)ccc2N1` (configuration not stated), 116%; as for `CC1(C)N=C(N)N=C(N)N1c1cccc(CCCCc2ccc(Cl)c(S(=O)(=O)F)c2)c1`, 70.2%.

Consider `CC(=O)O[C@H](C[C@H](C(C)C)N(C)C(=O)[C@@H](NC(=O)[C@H]1CCCCN1C)C(C)C)c1nc(C(=O)N[C@@H](Cc2ccccc2)C[C@H](C)C(=O)O)c(C(C)C)s1`, for which the growth was 60.9%. As to `COC(=O)[C@@H](C)C[C@H](Cc1ccccc1)NC(=O)c1csc(CC[C@H](C(C)C)N(C)C(=O)[C@@H](NC(=O)[C@H]2CCCCN2C)C(C)C)n1`, the growth was 63.2%. Regarding `CCOP(=O)(NC[C@H]1O[C@](O)(CO)[C@@H](O)[C@@H]1O)OCC`, the growth was 116%.

As for `COc1cc([C@@H]2c3cc4c(cc3[C@H](OC(C)=O)[C@H]3COC(=O)[C@H]23)OCO4)cc(OC)c1OC`, the growth was 64.3%.

For `COC(=O)[C@@H](C)C[C@H](Cc1cn(C)c2ccccc12)NC(=O)c1csc([C@@H](C[C@H](C(C)C)N(C)C(=O)[C@@H](NC(=O)[C@H]2CCCCN2C)C(C)C)OC(C)=O)n1`, the growth was 60.6%. In the case of `CCOC(=O)[C@@H](C)C[C@H](Cc1ccccc1)NC(=O)c1csc([C@@H](C[C@H](C(C)C)N(C)C(=O)[C@@H](NC(=O)[C@H]2CCCCN2C)C(C)(C)C)OC(C)=O)n1`, the growth was 51.2%. On to `CC1=C(CCCNS(C)(=O)=O)C2=C(C)C3(CC3)[C@@](C)(O)C(=O)C2=C1`, for which the growth is -28.4% (active). As for `COC(=O)[C@@H](C)C[C@H](Cc1ccccc1)NC(=O)c1cccc([C@@H](C[C@H](C(C)C)N(C)C(=O)[C@@H](NC(=O)[C@H]2CCCCN2C)C(C)C)OC(C)=O)n1`, the figure is 67.2%; as for `CNC(=O)Oc1ccc(C(C)(C)C)cc1OC(=O)NC`, 107%. As for `CC1(C)C(C(=O)c2cn(CCCCF)c3ccccc23)C1(C)C`, the figure is 116%; as for `CC(=O)O[C@H](C[C@H](C(C)C)N(C)C(=O)[C@@H](NC(=O)[C@H]1CCCCN1C)C(C)C)c1nc(C(=O)NC2CCC(C(=O)O)CC2)cs1` (some centres not stated), 71.4%.

In the case of `CCCC[C@H](NC(=O)[C@H]1CCCN1C)C(=O)N(C)[C@H](C[C@@H](OC(C)=O)c1nc(C(=O)N[C@@H](Cc2ccccc2)C[C@H](C)C(=O)OCC)cs1)C(C)C`, the growth was 71.3%. As for `CCOC(=O)[C@@H](C)C[C@H](Cc1ccccc1)NC(=O)c1csc([C@@H](C[C@H](C(C)C)N(C)C(=O)CNC(=O)[C@H]2CCCCN2C)OC(C)=O)n1`, the figure is 57.1%; as for `COc1ccc([As]=[As]c2ccc(OC)c(NCS(=O)(=O)O)c2)cc1NCS(=O)(=O)O` (configuration not stated), 0.0807% (active). On to `CC1=C(CCCOC(=O)[C@H](N)CC(C)C)C2=C(C)C3(CC3)[C@@](C)(O)C(=O)C2=C1`, for which the growth was 33.8%. Take `O=[N+]([O-])c1cc(I)cc([N+](=O)[O-])c1`: the growth was 116%. In the case of `CC(=O)OC[C@]1(C)C=C2C(=O)[C@](C)(O)C3(CC3)C(C)=C2[C@H]1OC(=O)N(C)CCN(C)C(=O)OC(C)(C)C`, the growth is -4.04% (active). As to `CC[C@H](C)[C@H](NC(=O)[C@H]1CCCCN1C)C(=O)N(C)[C@H](CCc1nc(C(=O)N[C@@H](Cc2ccccc2)C[C@H](C)C(=O)OC)cs1)C(C)C`, the growth was 65.6%.

For `COc1ccc(Nc2ccc([N+](=O)[O-])cc2[N+](=O)[O-])cc1CN(CCCl)CCCl`, the growth is 73.6%. As for `COC(=O)CCc1c[nH]c2ccc(N(CCCl)CCCl)cc12`, the figure is 91.1%; as for `Nc1c(F)cc(-c2nc3cc(F)ccc3[se]2)cc1F`, 116%. As for `COC(=O)[C@@]1(C)CC[C@]2(C)CC[C@]3(C)C4=CC=C5C(=CC(=O)C(O)=C5C)[C@]4(C)CC[C@@]3(C)[C@@H]2C1`, the figure is -92.9% (active); as for `COC(=O)[C@@H](C)C[C@H](Cc1ccccc1)NC(=O)c1nc([C@@H](C[C@H](C(C)C)N(C)C(=O)[C@@H](NC(=O)[C@H]2CCCCN2C)C(C)C)OC(C)=O)sc1C`, 66.1%; as for `CC(=O)O[C@H](C[C@H](C(C)C)N(C)C(=O)[C@@H](NC(=O)[C@H]1CCCN1C)C(C)C)c1nc(C(=O)N[C@@H](Cc2ccccc2)C[C@H](C)C(=O)O)c(C)s1`, 61.9%. As for `CCOC(=O)[C@@H](C)C[C@H](Cc1ccccc1)NC(=O)c1csc([C@@H](C[C@H](C(C)C)N(C)C(=O)[C@H](CCC(C)C)NC(=O)[C@H]2CCCCN2C)OC(C)=O)n1`, the figure is 64.8%; as for `COC(=O)C12CC(NC(=O)c3csc([C@@H](C[C@H](C(C)C)N(C)C(=O)[C@@H](NC(=O)[C@H]4CCCCN4C)C(C)C)OC(C)=O)n3)(C1)C2`, 62.4%. With `Clc1ccc2nnnn2n1`, the growth was 51.9%. As for `CC[C@H](C)[C@H](NC(=O)[C@H]1CCCCN1C)C(=O)N(C)[C@H](C[C@@H](O)c1nc(C(=O)N[C@@H](Cc2ccccc2)C[C@H](C)C(=O)O)cs1)C(C)C`, the figure is 82.8%. As for `N#C[S-].[Au+].c1ccc(CN2[CH-]N(Cc3ccccc3)C(c3ccccc3)=C2c2ccccc2)cc1`, the figure is 20.8%; as for `CCCCCCCCCCCCNC(c1ccccc1)C(O)c1ccccc1` (configuration not stated), 97.4%.
